Assay results as given in PubChem BioAssay AID1159580 (chemical genetic matrix, 2015).
Out of some 5,500 compounds screened, about 2,000 (36%) were called active. Another 18% or so got no clear call; they are omitted. The list shows a part of the results. Values without a mark were called inactive. Rule as the data show it: active = normalized growth mostly below about 0.91 (no sharp cut-off); inconclusive = no clear call, values can overlap the other calls; inactive = mostly above about 0.92.

Test: chemical genetic growth profiling, strain panel (AID 1159580);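 also: tested at 20 µM; growth read once vehicle control cultures reached saturation at 30 °C; 1 = growth at the plate median or of vehicle wells; lower values mean less growth of the strain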
Conditions: S. cerevisiae deletion strains, growth OD

## CCCCCCCCCCCC1=C(O)C(=O)C=C(O)C1=O
Locus YAL013W, strain DEP1, stronger effect = lower value
  normalized growth: 0.662 (active)
Locus YAL021C, strain ccr4, stronger effect = lower value
  normalized growth: 0.835 (active)
Locus YAL026C, strain drs2, stronger effect = lower value
  normalized growth: 0.394 (active)
Locus YAL030W, strain snc1, stronger effect = lower value
  normalized growth: 0.889 (active)
Locus YBL061C, strain skt5, stronger effect = lower value
  normalized growth: 0.795 (active)
Locus YBR009C, strain hhf1, stronger effect = lower value
  normalized growth: 0.853 (active)
Locus YBR021W, strain FUR4, stronger effect = lower value
  normalized growth: 0.916
Locus YBR023C, strain chs3, stronger effect = lower value
  normalized growth: 0.815 (active)
Locus YBR171W, strain sec66, stronger effect = lower value
  normalized growth: 0.853 (active)
Locus YBR229C, strain ROT2, stronger effect = lower value
  normalized growth: 1
Locus YBR231C, strain swc5, stronger effect = lower value
  normalized growth: 0.77 (active)
Locus YBR279W, strain paf1, stronger effect = lower value
  normalized growth: 0.762 (active)
Locus YCL011C, strain gbp2, stronger effect = lower value
  normalized growth: 0.822 (active)
Locus YCL016C, strain dcc1, stronger effect = lower value
  normalized growth: 0.886 (active)
Locus YCL029C, strain bik1, stronger effect = lower value
  normalized growth: 0.89 (active)
Locus YCL061C, strain MRC1, stronger effect = lower value
  normalized growth: 0.628 (active)
Locus YCL069W, strain vba3, stronger effect = lower value
  normalized growth: 0.538 (active)
Locus YCR088W, strain abp1, stronger effect = lower value
  normalized growth: 0.723 (active)
Locus YDL005C, strain med2, stronger effect = lower value
  normalized growth: 0.961
Locus YDL035C, strain GPR1, stronger effect = lower value
  normalized growth: 0.525 (active)
Locus YDL040C, strain nat1, stronger effect = lower value
  normalized growth: 0.95
Locus YDL074C, strain BRE1, stronger effect = lower value
  normalized growth: 0.365 (active)
Locus YDL101C, strain DUN1, stronger effect = lower value
  normalized growth: 0.994
Locus YDL134C, strain PPH21, stronger effect = lower value
  normalized growth: 0.956
Locus YDL185W, strain tfp1, stronger effect = lower value
  normalized growth: 0.503 (active)
Locus YDL192W, strain arf1, stronger effect = lower value
  normalized growth: 0.834 (active)
Locus YDR001C, strain nth1, stronger effect = lower value
  normalized growth: 0.786 (active)
Locus YDR069C, strain doa4, stronger effect = lower value
  normalized growth: 0.692 (active)
Locus YDR101C, strain arx1, stronger effect = lower value
  normalized growth: 0.871 (active)
Locus YDR137W, strain rgp1, stronger effect = lower value
  normalized growth: 0.81 (active)
Locus YDR150W, strain NUM1, stronger effect = lower value
  normalized growth: 0.673 (active)
Locus YDR159W, strain sac3, stronger effect = lower value
  normalized growth: 0.822 (active)
Locus YDR162C, strain NBP2, stronger effect = lower value
  normalized growth: 0.338 (active)
Locus YDR195W, strain ref2
  normalized growth: 0.853 (active)
Locus YDR297W, strain sur2, stronger effect = lower value
  normalized growth: 0.87 (active)
Locus YDR318W, strain mcm21, stronger effect = lower value
  normalized growth: 0.955
Locus YDR334W, strain swr1, stronger effect = lower value
  normalized growth: 0.259 (active)
Locus YDR335W, strain msn5, stronger effect = lower value
  normalized growth: 0.599 (active)
Locus YDR388W, stronger effect = lower value
  normalized growth: 0.98
Locus YDR392W, strain spt3, stronger effect = lower value
  normalized growth: 0.16 (active)
Locus YDR502C, strain sam2, stronger effect = lower value
  normalized growth: 0.886 (active)
Locus YEL003W, strain gim4, stronger effect = lower value
  normalized growth: 0.851 (active)
Locus YEL037C, strain rad23, stronger effect = lower value
  normalized growth: 0.467 (active)
Locus YEL061C, strain CIN8 (second series), stronger effect = lower value
  normalized growth: 0.493 (active)
Locus YEL061C, strain CIN8, stronger effect = lower value
  normalized growth: 0.665 (active)
Locus YER015W, strain faa2, stronger effect = lower value
  normalized growth: 0.748 (active)
Locus YER016W, strain bim1, stronger effect = lower value
  normalized growth: 0.944
Locus YER110C, stronger effect = lower value
  normalized growth: 0.976
Locus YER111C, strain swi4, stronger effect = lower value
  normalized growth: 0.265 (active)
Locus YER155C, strain BEM2 (second series), stronger effect = lower value
  normalized growth: 0.615 (active)
Locus YER155C, strain BEM2, stronger effect = lower value
  normalized growth: 0.925
Locus YER167W, strain BCK2, stronger effect = lower value
  normalized growth: 0.952
Locus YFR010W, strain ubp6, stronger effect = lower value
  normalized growth: 0.507 (active)
Locus YGL078C, strain dbp3, stronger effect = lower value
  normalized growth: 0.822 (active)
Locus YGL086W, strain mad1, stronger effect = lower value
  normalized growth: 0.798 (active)
Locus YGL167C, strain pmr1, stronger effect = lower value
  normalized growth: 0.882 (active)
Locus YGL173C, strain kem1, stronger effect = lower value
  normalized growth: 0.703 (active)
Locus YGL227W, strain vid30, stronger effect = lower value
  normalized growth: 0.909 (active)
Locus YGL240W, strain doc1, stronger effect = lower value
  normalized growth: 0.923
Locus YGL248W, strain PDE1, stronger effect = lower value
  normalized growth: 0.92
Locus YGL253W, strain hxk2, stronger effect = lower value
  normalized growth: 0.359 (active)
Locus YGR078C, strain PAC10, stronger effect = lower value
  normalized growth: 0.684 (active)
Locus YGR135W, strain pre9, stronger effect = lower value
  normalized growth: 0.888 (active)
Locus YGR252W, strain gcn5, stronger effect = lower value
  normalized growth: 0.95
Locus YHR013C, strain ard1, stronger effect = lower value
  normalized growth: 0.743 (active)
Locus YHR027C, strain rpn1, stronger effect = lower value
  normalized growth: 0.605 (active)
Locus YHR030C, strain SLT2, stronger effect = lower value
  normalized growth: 0.596 (active)
Locus YHR079C, strain IRE1 (second series), stronger effect = lower value
  normalized growth: 0.991
Locus YHR094C, strain hxt1, stronger effect = lower value
  normalized growth: 0.994
Locus YHR129C, strain ARP1, stronger effect = lower value
  normalized growth: 0.67 (active)
Locus YHR142W, strain chs7, stronger effect = lower value
  normalized growth: 0.274 (active)
Locus YHR200W, strain rpn10, stronger effect = lower value
  normalized growth: 0.89 (active)
Locus YIL066C, strain RNR3, stronger effect = lower value
  normalized growth: 0.856 (active)
Locus YIL073C, strain SPO22, stronger effect = lower value
  normalized growth: 0.933
Locus YIL125W, strain kgd1, stronger effect = lower value
  normalized growth: 0.623 (active)
Locus YIR030C, strain dcg1, stronger effect = lower value
  normalized growth: 0.972
Locus YJL092W, strain hpr5, stronger effect = lower value
  normalized growth: 0.684 (active)
Locus YJL095W, strain BCK1 (second series), stronger effect = lower value
  normalized growth: 0.88 (active)
Locus YJL095W, strain BCK1, stronger effect = lower value
  normalized growth: 0.68 (active)
Locus YJL115W, strain asf1, stronger effect = lower value
  normalized growth: 0.72 (active)
Locus YJL129C, strain trk1, stronger effect = lower value
  normalized growth: 0.999
Locus YJL134W, strain LCB3, stronger effect = lower value
  normalized growth: 0.984
Locus YJL154C, strain vps35, stronger effect = lower value
  normalized growth: 0.521 (active)
Locus YJL164C, strain tpk1, stronger effect = lower value
  normalized growth: 0.83 (active)
Locus YJL166W, strain qcr8, stronger effect = lower value
  normalized growth: 0.792 (active)
